Assay results from PubChem BioAssay AID1159580 (chemical genetic matrix, 2015).
Hit rate of the full screen: of about 5,500 compounds, about 2,000 (36%) were called active. About 18% were inconclusive and are not listed. Rule as the data show it: active = normalized growth mostly below about 0.91 (no sharp cut-off); inconclusive = no clear call, values can overlap the other calls; inactive = mostly above about 0.92. Some of the results follow.

Test: chemical genetic growth profiling, strain panel (AID 1159580);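 also: tested at 20 µM; growth read once vehicle control cultures reached saturation at 30 °C; 1 = growth at the plate median or of vehicle wells; lower values mean less growth of the strain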
Settings: S. cerevisiae deletion strains, growth OD

Measured: normalized growth

O=C1NCN(c2ccccc2)C12CCN(CCCC(c1ccc(F)cc1)c1ccc(F)cc1)CC2
inactive: locus YAL013W, strain DEP1, active compounds read low 1.01 | locus YAL040C, strain CLN3, active compounds read low 0.995 | locus YCL061C, strain MRC1 (second series), active compounds read low 1 | locus YDR150W, strain NUM1, active compounds read low 0.987 | locus YDR363W, strain ESC2, active compounds read low 0.992 | locus YER002W, strain NOP16, active compounds read low 1.03 | locus YJR075W, strain HOC1, active compounds read low 0.998 | locus YMR263W, strain SAP30, active compounds read low 1 | locus YNL128W, strain TEP1, active compounds read low 1.05 | locus YNL153C, strain GIM3, active compounds read low 0.982 | locus YNL197C, strain WHI3, active compounds read low 1.09 | locus YNL224C, strain SQS1, active compounds read low 1.07 | locus YNL322C, strain KRE1, active compounds read low 1 | locus YOR083W, strain WHI5 (second series), active compounds read low 1.09 | locus YPL241C, strain CIN2, active compounds read low 1
